Assay results taken from article PMC5700166.

What follows are sequences tested against T1, GST-Co-NF-kB (Capsaspora owczarzaki, UniProt F1ARL5 200-546) (assay: protein-binding microarray (PBM); PBM: ~300 nM protein, 6 mM HEPES pH 7.8, 80 mM KCl, 0.5 mM EDTA, 0.5 mM EGTA, 6% glycerol, 35 ng/ul poly-dIdC, 1% milk, 1 h, room temperature; Ap Aiptasia and Nv Nematostella (sea anemones) / Co Capsaspora / Aq Amphimedon (sponge) / Dm Drosophila / Hu human; RHD is the Rel homology domain; high values mean tight binding). Details: dsDNA, one strand shown.
T1 sequence: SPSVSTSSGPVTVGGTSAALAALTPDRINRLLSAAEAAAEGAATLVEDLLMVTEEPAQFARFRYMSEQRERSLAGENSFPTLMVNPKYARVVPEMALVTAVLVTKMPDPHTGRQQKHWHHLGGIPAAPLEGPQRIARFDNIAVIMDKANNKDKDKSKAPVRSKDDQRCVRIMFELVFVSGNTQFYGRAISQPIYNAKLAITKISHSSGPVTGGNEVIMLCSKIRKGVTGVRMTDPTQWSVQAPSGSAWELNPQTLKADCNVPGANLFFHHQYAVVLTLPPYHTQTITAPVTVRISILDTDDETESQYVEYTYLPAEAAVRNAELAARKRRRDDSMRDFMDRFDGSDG

Sequence | binding signal [z-score]
CCGATTAACATCAAAAGTCCCCGTGATGTTAATCGGGTCTTGATTCGCTTGACGCTGCTG | 4.26
CCGATTAACATCACACTACCCCCTGATGTTAATCGGGTCTTGATTCGCTTGACGCTGCTG | 3.89
CCGATTAACATCAAAGTCTCCCCTGATGTTAATCGGGTCTTGATTCGCTTGACGCTGCTG | 7.88
CCGATTAACATCACCAACCCCCCTGATGTTAATCGGGTCTTGATTCGCTTGACGCTGCTG | 3.02
CCGATTAACATCAGCTAATTCCCTGATGTTAATCGGGTCTTGATTCGCTTGACGCTGCTG | 1.82
CCGATTAACATCAGACTTTTCCCTGATGTTAATCGGGTCTTGATTCGCTTGACGCTGCTG | 4.28
CCGATTAACATCAAAAATCCCAATGATGTTAATCGGGTCTTGATTCGCTTGACGCTGCTG | 1.58
CCGATTAACATCAAATTCCCCCTTGATGTTAATCGGGTCTTGATTCGCTTGACGCTGCTG | 8.93
CCGATTAACATCAAAAAATACCCTGATGTTAATCGGGTCTTGATTCGCTTGACGCTGCTG | 3.1
CCGATTAACATCAAAATACCCCCTGATGTTAATCGGGTCTTGATTCGCTTGACGCTGCTG | 7.21
CCGATTAACATCAGGACCTCCCCTGATGTTAATCGGGTCTTGATTCGCTTGACGCTGCTG | 2.53
CCGATTAACATCAGGGGATTCACTGATGTTAATCGGGTCTTGATTCGCTTGACGCTGCTG | 3.35
CCGATTAACATCAGGGAATGCCCTGATGTTAATCGGGTCTTGATTCGCTTGACGCTGCTG | 1.43
CCGATTAACATCAGAAGATCCCCTGATGTTAATCGGGTCTTGATTCGCTTGACGCTGCTG | 2.91
CCGATTAACATCAGAATTCCCCCTGATGTTAATCGGGTCTTGATTCGCTTGACGCTGCTG | 10.8
CCGATTAACATCAAAAGATCCCCTGATGTTAATCGGGTCTTGATTCGCTTGACGCTGCTG | 5.39
CCGATTAACATCACGGAACCCCCTGATGTTAATCGGGTCTTGATTCGCTTGACGCTGCTG | 2.13
CCGATTAACATCAGGGGGATAAATGATGTTAATCGGGTCTTGATTCGCTTGACGCTGCTG | 7.85
CCGATTAACATCAATCTTTCCCCTGATGTTAATCGGGTCTTGATTCGCTTGACGCTGCTG | 8.32
CCGATTAACATCAAAAGTCCCCTTGATGTTAATCGGGTCTTGATTCGCTTGACGCTGCTG | 3.35

Sequence | binding signal [z-score]
CCGATTAACATCAAGTCCCCCCATGATGTTAATCGGGTCTTGATTCGCTTGACGCTGCTG | 6.53
CCGATTAACATCAATCACCCCCCTGATGTTAATCGGGTCTTGATTCGCTTGACGCTGCTG | 4.97
CCGATTAACATCAAAGCATCCCCTGATGTTAATCGGGTCTTGATTCGCTTGACGCTGCTG | 3.43
CCGATTAACATCAAGGGGGTACTTGATGTTAATCGGGTCTTGATTCGCTTGACGCTGCTG | 2.92
CCGATTAACATCAGGGGAATCCATGATGTTAATCGGGTCTTGATTCGCTTGACGCTGCTG | 5.44
CCGATTAACATCAAGAATCCCCTTGATGTTAATCGGGTCTTGATTCGCTTGACGCTGCTG | 2.64
CCGATTAACATCAAATATTCCCCTGATGTTAATCGGGTCTTGATTCGCTTGACGCTGCTG | 10.1
CCGATTAACATCAGGGAAAGCACTGATGTTAATCGGGTCTTGATTCGCTTGACGCTGCTG | 2.69
CCGATTAACATCACACATTCCCCTGATGTTAATCGGGTCTTGATTCGCTTGACGCTGCTG | 5.83
CCGATTAACATCACATATTCCCCTGATGTTAATCGGGTCTTGATTCGCTTGACGCTGCTG | 7.39
CCGATTAACATCAAGGATTCCCCTGATGTTAATCGGGTCTTGATTCGCTTGACGCTGCTG | 6.56
CCGATTAACATCAAAAAGACCCCTGATGTTAATCGGGTCTTGATTCGCTTGACGCTGCTG | 1.92
CCGATTAACATCAATTCCCCCCATGATGTTAATCGGGTCTTGATTCGCTTGACGCTGCTG | 9.55
CCGATTAACATCAGGGGAGTACCTGATGTTAATCGGGTCTTGATTCGCTTGACGCTGCTG | 3.7
CCGATTAACATCAGGGGGAAACCTGATGTTAATCGGGTCTTGATTCGCTTGACGCTGCTG | 9.35
CCGATTAACATCAGGACAGCCCCTGATGTTAATCGGGTCTTGATTCGCTTGACGCTGCTG | 1.05
CCGATTAACATCACAAGTTTCCCTGATGTTAATCGGGTCTTGATTCGCTTGACGCTGCTG | 4.92
CCGATTAACATCAGGGAATCTTATGATGTTAATCGGGTCTTGATTCGCTTGACGCTGCTG | 3.74
CCGATTAACATCAGGGGATGTTATGATGTTAATCGGGTCTTGATTCGCTTGACGCTGCTG | 3.17
CCGATTAACATCAAATAAGTCCCTGATGTTAATCGGGTCTTGATTCGCTTGACGCTGCTG | 1.42
